{"source": "PubChem BioAssay AID1745848", "about": "(National Center for Advancing Translational Sciences (NCATS), 2022)", "note": "About 940 (45%) of roughly 2,100 compounds were called active. About 48% were inconclusive and are not listed. The call rests on the fitted dose curve; in most records, active means well fitted inhibition curve with a large enough effect; inconclusive means small, poorly fitted or top-dose-only effect; inactive means no such curve, though single readings can be large or run the other way. So high a share suggests a set chosen from earlier hits. Some of the results follow. Potency means the concentration at half of the fitted maximal effect.", "data": [{"assay": "Confirmatory qHTS for Inhibitors of ATXN expression; further: nearly all actives have a fitted effect of over 65% in size;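 on activity change, negative = inhibition: 0% = DMSO vehicle wells and -100% = medium-only wells without cells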", "conditions": "ATXN2-luciferase reporter cells, luminescence, 24 h; series mostly up to 11.5 µM; activity change, negative = inhibition: at the top concentration", "excerpt": "PI: Daniel Scoles Ph.D. University of Utah School of Medicine, Salt Lake City, Utah MLPCN Grant: NS073009 Spinocerebellar ataxia type 2 (SCA2) is a multisystem neurodegenerative disease caused by a dominantly acting mutation leading to expansion of a polyQ domain in the ataxin-2 protein (ATXN2). SCA2 patients develop progressive ataxia and later lose function in other neuronal systems. Prominent parkinsonian signs develop in some patients. Like many neurodegenerative disorders, no symptomatic or disease-modifying treatments are known. The primary objective of the proposed research is to identify compounds inhibiting ATXN2 expression and to test them for efficacy in SCA2 mouse models. We have developed a cell-based assay paired with an in vivo mouse model using identical luciferase expression constructs. This approach takes advantage of an ATXN2-luciferase transgene, with the luciferase gene flanked by the upstream and downstream portions of the ATXN2 gene. Here we describe a 5-7 dose quantitative high thoroughput screen (qHTS) for compounds lowering ATXN2 expression. We screened the NIH Molecular Libraries Small Molecule Repository (MLSMR) and NCGC's mechanistically annotated (MIPE) and drug repurposing (NPC) collections of compounds for lowering expression of an ATXN2-luciferase reporter in HEK-293 cells. The assay is a multiplexed cell viability assay to ensure target reduction in the absence of cytotoxicity. Secondary qHTS assays included a CMV-luciferase reporter expressed in HEK-293 cells as well as a biochemical assay using recombinant luciferase to detect inhibitors of the reporter enzyme. Compounds that inhibit ATXN2 expression but is not cytotoxic were selected for confirmatory and secondary screens.\nPROTOCOL TABLE (as described by Inglese J, Shamu CE and Guy RK. 2007) SEQUENCE No. (e.g., 1, 2, 3, etc.); PARAMETER (e.g., Cells, Incubation, Reagent, etc.); VALUE; DESCRIPTION. 1; Cells; 4 uL; white, solid bottom, 1536-well Greiner assay plate. 2; Incubation; 2 hr; 37 degree C in 5% humidified CO2. 3; Compounds; 23 nL; Kalypsis pintool (Wako USA) equipped with a 1536-well pin head. 4; Incubation; 24 hr; 37 degree C in 5% humidified CO2. 5; Reagent; 1 uL; Gly-Phe-7-Amino-4-trifluoromethylcoumarin. 6; Incubation; 30 min; 37 degree C in 5% humidified CO2. 7; Detection; Fluorescence; ViewLux plate reader (PerkinElmer). 8; Reagent; 3 uL; SteadyGlo luciferase solution (Promega). 9; Incubation; 5 min; room temperature. 10; Detection; Luminescence; ViewLux plate reader (PerkinElmer). NOTES (numbers refer to Sequence numbers above) 1. […] expressing ATXN2-luciferase reporter were suspended in phenol-red free DMEM and dispensed in assay plates using a Multidrop Combi dispenser (Thermo Fisher Scientific). Wells containing medium only were plated on each plate, and values were used to normalize (100% inhibition) in the luciferase and CellTiter-Fluor assays. 2. Assay plates were incubated. Evaporation was prevented by covering assay plates with metal lids containing holes to allow gas diffusion. 3. Compounds were added in a dose response manner with the final concentrations of 57, 11.4, 2.28, 0.46, 0.091, 0.018, 0.0037 uM. Vehicle-only plates, with DMSO being pin-transferred to columns 5-48, were inserted uniformly at the beginning and the end of each library to monitor and record any shifts in assay performance. 5. 125 uM Gly-Phe-7-Amino-4-trifluoromethylcoumarin (MP Biomedicals) working concentration was used at a final concentration of 25 uM. 7. To assess cell viability; the assay plates were read using the ViewLux high-throughput CCD imager (PerkinElmer), wherein single end-point fluorescence measurement was acquired (excitation 405/10; emission 540/25 nm). 8. Detection reagent SteadyGlo Luciferase (Promega) was added to the assay plate. 10. Luminescence is then measured on the ViewLux imager equipped with a clear emission filter using a 2 sec exposure. […]", "values": [{"smiles": "N#Cc1ccccc1NC(=O)C1SC(=Nc2ccccc2)C(C(=O)Nc2ccc(Cl)cc2)=C1N", "note": "(stereo not drawn)", "activity change, negative = inhibition": "-3.14% (inactive)"}, {"smiles": "CCCCOc1ccc(C(=O)NNC(=S)NC(=O)CC)cc1", "Potency": "2.82 µM (active)"}, {"smiles": "O=C(N/N=C/c1ccccc1O)C1SCCCS1", "Potency": "14.1 µM (active)"}, {"smiles": "Cc1c(C(=O)Nc2nonc2-c2ccc(F)cc2)oc2ccc(F)cc12", "Potency": "25.1 µM (active)"}, {"smiles": "CCc1nc2ccccc2c(C(=O)OCC(=O)Nc2cccc(S(=O)(=O)NC3=NCCCCC3)c2)c1C", "Potency": "17.8 µM (active)"}, {"smiles": "CCCOc1ccc(C(=O)C(CN2CCOCC2)c2ccccc2)cc1", "note": "(stereo not drawn)", "Potency": "25.1 µM (active)"}, {"smiles": "CCOC(=O)Nc1ccc(N2CCOCC2)c(S(=O)(=O)Nc2ccc(Cl)cc2)c1", "activity change, negative = inhibition": "-19.7% (inactive)"}, {"smiles": "Oc1c(C(Nc2ccccn2)c2ccccn2)ccc2cccnc12", "note": "(stereo not drawn)", "Potency": "3.16 µM (active)"}, {"smiles": "O=C(N/N=C/c1cc(Br)ccc1O)C(c1ccncc1)N1CCOCC1", "note": "(stereo not drawn)", "Potency": "14.1 µM (active)"}, {"smiles": "CN(C)C(=O)c1cccc(-c2cnc3c(NC=O)cc(-c4ccc(F)cc4)cn23)c1", "activity change, negative = inhibition": "-12% (inactive)"}, {"smiles": "CCOC(=O)N(C)c1c(CC)nc2c(OCc3ccccc3OC)cccn12", "activity change, negative = inhibition": "-25.4% [at 57.5 µM] (inactive)"}, {"smiles": "Oc1ccccc1C(Nc1nccs1)c1ccc2cccnc2c1O", "note": "(stereo not drawn)", "Potency": "2.82 µM (active)"}, {"smiles": "CC(=O)NC(c1cc(Cl)c2cccnc2c1O)C(C)C", "note": "(stereo not drawn)", "Potency": "0.794 µM (active)"}, {"smiles": "CN(C)C(=O)c1cccc(-c2cnc3c(NC=O)cc(-c4ccccc4N(C)C)cn23)c1", "activity change, negative = inhibition": "-13% (inactive)"}, {"smiles": "Cc1ccc(SC2=C(Sc3ccc(C)cc3)C(=O)c3ccccc3C2=O)cc1", "activity change, negative = inhibition": "6.96% [at 57.5 µM] (inactive)"}, {"smiles": "C/C(=N\\NC(=O)C(C)n1nc(C)c([N+](=O)[O-])c1C)c1ccccc1O", "note": "(stereo not drawn)", "Potency": "3.16 µM (active)"}, {"smiles": "CC(C)CCn1c(N)c(S(=O)(=O)c2cccs2)c2nc3ccccc3nc21", "Potency": "3.16 µM (active)"}, {"smiles": "O=S(=O)([N-]c1nc2ccccc2nc1-[n+]1ccc(Cc2ccccc2)cc1)c1ccc(Br)s1", "Potency": "8.91 µM (active)"}, {"smiles": "Nc1c(C(=O)NCc2ccc(F)cc2)c2nc3ccccc3nc2n1CCCN1CCOCC1", "Potency": "3.16 µM (active)"}, {"smiles": "COc1cc(C#Cc2c(-c3cncn3C)n(C)c3ccc(-c4cnc(OC)nc4)cc23)cc(OC)c1", "Potency": "3.16 µM (active)"}, {"smiles": "Clc1ccc(COC(Cn2ccnc2)c2ccc(Cl)cc2Cl)c(Cl)c1", "note": "(stereo not drawn)", "Potency": "2.82 µM (active)"}, {"smiles": "O=C(CSCC(=O)Nc1ccccc1)N/N=C/c1c(O)ccc2ccccc12", "Potency": "0.708 µM (active)"}, {"smiles": "C/C(=N\\N=C(N)N)c1ccc(Cl)cc1Cl", "Potency": "15.8 µM (active)"}, {"smiles": "c1cc2c(cc1-c1cnc3n1CCC3)OCCO2", "Potency": "12.6 µM (active)"}, {"smiles": "CC1(C(=O)NCc2ccco2)CCN1C(=O)C1(c2ccccc2)CC1", "note": "(stereo not drawn)", "activity change, negative = inhibition": "2.15% (inactive)"}, {"smiles": "COc1cccc(-c2cc3nc(-c4ccccc4)cc(N4CCN(C(=O)c5ccoc5)CC4)n3n2)c1", "Potency": "2.82 µM (active)"}, {"smiles": "COc1ccc2nc(C)cc(NCc3ccc(F)cc3)c2c1", "Potency": "3.98 µM (active)"}, {"smiles": "O=C(CNC(=O)C1COc2ccccc2O1)N/N=C/c1ccc(O)cc1O", "note": "(stereo not drawn)", "Potency": "2.51 µM (active)"}, {"smiles": "CCN1C(=O)C(CC(=O)Nc2ccc(OC)cc2)N(CCc2ccc(F)cc2)C1=S", "note": "(stereo not drawn)", "Potency": "2.82 µM (active)"}, {"smiles": "O=[N+]([O-])c1cc(O)c2ncccc2c1", "Potency": "3.16 µM (active)"}, {"smiles": "OC(c1ccccc1)(c1nc(-c2ccc3ccccc3c2)cs1)C(F)(F)F", "note": "(stereo not drawn)", "activity change, negative = inhibition": "26.4% (inactive)"}, {"smiles": "O=C(CSC1=NNC(c2ccccn2)S1)Nc1ccc(C(F)(F)F)cc1", "note": "(stereo not drawn)", "Potency": "28.2 µM (active)"}, {"smiles": "CN(C)CCNc1ncnc2c1sc1nc(N3CCCC3)c3c(c12)CC(C)(C)OC3", "Potency": "25.1 µM (active)"}, {"smiles": "COc1ccc(-c2cc(NC=O)c3ncc(-c4cccc(C(=O)NCCN(C)C)c4)n3c2)cc1", "activity change, negative = inhibition": "-22.5% [at 57.5 µM] (inactive)"}, {"smiles": "Cc1nnc(-c2ccccc2)c(=O)n1/N=C/c1c(O)ccc2ccccc12", "Potency": "10 µM (active)"}, {"smiles": "CN(C)CCNCCCNc1c2ccccc2nc2cccc([N+](=O)[O-])c12", "Potency": "0.0891 µM (active)"}, {"smiles": "c1ccc(CN=C(NCc2ccccc2)NCc2ccccc2)cc1", "Potency": "28.2 µM (active)"}, {"smiles": "Cc1cnc(NC(=O)CN2CCN(c3ccccn3)CC2)s1", "Potency": "5.62 µM (active)"}, {"smiles": "CC[C@]12c3[nH]c4ccc(Cl)cc4c3CCN1C(=O)[C@@H](CC(=O)NCC13CC4CC(CC(C4)C1)C3)C[C@@H]2C(=O)N1CCN(C(=O)c2ccco2)CC1", "Potency": "3.55 µM (active)"}, {"smiles": "CN(C)C(=O)CSc1nc(-c2ccccc2)nc2c1CCCC2", "Potency": "17.8 µM (active)"}, {"smiles": "COc1cc([C@@H]2c3cc4c(cc3[C@@H](O[C@@H]3O[C@@H]5CO[C@@H](C)O[C@H]5[C@H](O)[C@H]3O)[C@H]3COC(=O)[C@H]23)OCO4)cc(OC)c1O", "Potency": "0.631 µM (active)"}, {"smiles": "CC(=O)Oc1ccc(N(C(C)=O)S(=O)(=O)c2ccc(C)cc2)c2ccccc12", "Potency": "3.16 µM (active)"}, {"smiles": "COc1cccc(OCC(=O)Nc2cc(Cl)ccc2Oc2ccccc2)c1", "activity change, negative = inhibition": "-25.3% (inactive)"}, {"smiles": "CCC(c1nnnn1C1CCCC1)N(Cc1cccs1)Cc1cc2cc(C)ccc2[nH]c1=O", "note": "(stereo not drawn)", "Potency": "28.2 µM (active)"}, {"smiles": "CCCCCn1c(=N)n(CC(O)COc2ccccc2OC)c2ccccc21", "note": "(stereo not drawn)", "Potency": "2.51 µM (active)"}, {"smiles": "Cc1cc(SCC(=O)N/N=C/c2ccc(O)cc2O)c(C)cc1Br", "Potency": "5.62 µM (active)"}, {"smiles": "COc1ccc(CNCCC(c2ccc(OC(C)C)cc2)c2ccccc2OC)cc1", "note": "(stereo not drawn)", "Potency": "3.16 µM (active)"}, {"smiles": "CCCCC(=O)NC(c1ccccc1)c1ccc2cccnc2c1O", "note": "(stereo not drawn)", "Potency": "2.82 µM (active)"}, {"smiles": "Cc1ccc(-c2nc3cc(Br)cnc3nc2-c2ccc(C)cc2)cc1", "activity change, negative = inhibition": "-7.66% (inactive)"}, {"smiles": "COC(=O)Cc1[nH]n(-c2nc3ccccc3s2)c(=O)c1C(C)=Nc1ccc(C)cc1", "activity change, negative = inhibition": "-90.6% [at 57.5 µM] (inactive)"}, {"smiles": "CCCCC(=O)NC(c1ccccc1OC)c1ccc2cccnc2c1O", "note": "(stereo not drawn)", "Potency": "2 µM (active)"}, {"smiles": "O=C(CNC(=O)c1ccc(F)cc1)N/N=C/c1cc(Br)ccc1OC(=O)/C=C/c1ccco1", "Potency": "15.8 µM (active)"}, {"smiles": "OC(c1ccccc1)(c1nc(-c2cc3ccccc3o2)cs1)C(F)(F)F", "note": "(stereo not drawn)", "activity change, negative = inhibition": "8.38% [at 57.5 µM] (inactive)"}, {"smiles": "COc1cccc2c1C1COC3C4CC(C(=O)O)C(C(C2)N13)N4C", "note": "(stereo not drawn)", "Potency": "10 µM (active)"}, {"smiles": "NC(Cc1ccc(F)cc1)c1csc(NC(=O)NC(c2ccccc2)c2ccccc2)n1", "note": "(stereo not drawn)", "Potency": "28.2 µM (active)"}, {"smiles": "O=C(N/N=C/c1cc(Cl)ccc1O)c1ccncc1", "Potency": "3.16 µM (active)"}, {"smiles": "CCOC(=O)c1c(NC(=O)CSc2nnnn2-c2ccccc2)sc2c1CC(C)(C)NC2(C)C", "Potency": "3.55 µM (active)"}, {"smiles": "CN(c1ccccc1)S(=O)(=O)c1cccc(NC(=O)c2cc(=O)c3ccccc3o2)c1", "Potency": "28.2 µM (active)"}]}]}
